High-throughput results (PubChem)
Pf Dd2 inh = Plasmodium falciparum Dd2 growth inhibition; Potency, µM (series often up to 28.9 µM), inactives show at the highest dose activity, negative = inhibition, hits mostly inhibitors; P. falciparum Dd2 growth, SYBR Green, 72 h; hit rate 4.3% among 120,000; AID 1347417; active = well fitted inhibition curve with a large enough effect;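 note: plate controls were DMSO vehicle for no effect and reference drug for full effect; nearly all actives have a fitted effect of over 65% in size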
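Readout: SYBR Green fluorescence, 485 nm excitation, 535 nm emission, after ~16 h lysis at 37C. Before that, Dd2-infected red cells (2.5% hematocrit) grew 72 h with compound, 29 uM top final concentration.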
* hit, by the source's call; i = inactive; [ ] = another dose, or the depositor's remark. This is one part of a sample in which hits are shown more often than they occur. Potency is the fitted concentration of half-maximal effect.

SMILES	Pf Dd2 inh
Cc1cc(N2CCCCC2)nc2ccc(NC(=O)/C=C/c3ccc(OC(C)C)cc3)cc12	10µM*
Cc1nnc2n1CCC(N(C)C(=O)NCc1ccco1)CC2 (configuration not stated)	-24%
O=C(N[C@@H]1CN(Cc2ccncc2F)C[C@H]1CO)C1CC1	13%
O=C(NCC1CC1)c1cccc(OC2CN(Cc3ccc(OC(F)(F)F)cc3)C2)c1	8.9µM*
O=C(N[C@@H]1[C@@H](Cc2ccccc2)[C@H]2OCC[C@@H]12)N1CCOCC1	-18%
COCCC(=O)N1CCCN(C(=O)C2CC2)c2ccccc21	-1%
CCOc1cc(=O)n2c(c1C(=O)Nc1cccc(C(F)(F)F)c1)CCCC2	0%
CCc1noc(-c2ccn3c(CNC(=O)c4cccc5[nH]ccc45)nnc3c2)n1	-1%
CCc1ccc(C2=C(C)C(N3CCC(C(=O)NCc4ccccc4)CC3)=NS2(=O)=O)cc1	3%
CCNC(=O)NC[C@H]1COCc2nc3cc(C(=O)OC)ccc3n21	0%[44.1 µM]
O=C(Cn1nc2c(cc1=O)CCCCC2)NC1CCCc2c1[nH]c1ccccc21 (configuration not stated)	-5%
CCCN(CCC)C(=O)CSc1c2c(nc3ccc(Cl)cc13)CCCC2	i
Cc1ccc(-c2nc(C(=O)NCc3cccc(C)c3)no2)cc1	54%
Cc1noc(-c2cn(C3CCN(C(=O)c4ccc5c(c4)OCO5)CC3)nn2)n1	-20%
COC(=O)c1ccc(Cn2nnc3c(=O)[nH]c(C4CCCN(S(=O)(=O)c5ccccc5Cl)C4)nc32)cc1 (configuration not stated)	7.9µM*
COCCN1C(=O)c2ccccc2C(C(=O)NCc2ccccc2)C12CCCCC2 (configuration not stated)	-28%
O=C(NCCc1cccs1)c1cc2n(n1)CC(c1ccc3c(c1)OCO3)OC2 (configuration not stated)	i
O=c1cc(-c2ccccc2)nc(SCc2nc(-c3ccc(Cl)cc3)no2)[nH]1	20%
COc1ccc(C(=O)N2C[C@H](c3nc(-c4ccncc4)no3)[C@@H](C)C2)cc1OC	6%
CC1=C(C(=O)OC(C)C)C(c2ccccc2C)N2C(CC(=O)NC3CC3)=CSC2=N1 (configuration not stated)	7.9µM*
N#Cc1cccc(C(=O)Nc2ccc([C@@H](O)[C@H]3COCC(=O)N3Cc3ccc(F)cc3)cc2)c1	-18%
COCC(=O)NC[C@@H]1C=C(C)[C@H](Cc2nc3ccc(Cl)cc3[nH]2)C[C@H]1C(C)C	2.5µM*
COCCNc1ncnc2c1CN(c1ccc(OC)cc1)C(=O)CN2C	24%
CC(=O)N1Cc2ccccc2NC(=O)C12CCNCC2	20%
COc1ccccc1CC(=O)N1CCCc2ncc(C(=O)N3CCCC[C@@H]3c3ccccc3)cc21	11µM*
SMILES	Pf Dd2 inh
CNC(=O)C1(N2CCC[C@H]2C(=O)N2CCC[C@@H]2COC)CCCCC1	-25%[44.1 µM]
CN(CC1CCOCC1)S(=O)(=O)c1ccc(Cl)cc1	-4%
COc1cc(F)ccc1-c1nc(-c2c(C)noc2C)cc2c1cc(C)n2C	-2%[44.1 µM]
Cc1cc2nc3n(c(=O)c2n1CC(=O)Nc1ccccc1F)CCCCC3	-24%
CCc1ccccc1NC(=O)Cn1c(=O)ccc2cc(S(=O)(=O)N3CCCC3)ccc21	10%
COC(=O)N(C)C1CCCc2ccccc21 (configuration not stated)	-21%[44.1 µM]
CN1C[C@H](NC2CCC2)CCC[C@@H](C(=O)N(C)Cc2cccnc2)CC1=O	12%[44.1 µM]
O=C(Cc1ccc(Cl)cc1)N1CCC(n2cc(-c3nc(-c4ccccc4)no3)nn2)CC1	2µM*
CC(C)c1noc(-c2cccn3c(CNC(=O)c4ccco4)nnc23)n1	i
COc1cc(C2c3c(-c4cc(C)ccc4O)n[nH]c3C(=O)N2Cc2ccco2)cc(OC)c1OC (configuration not stated)	i
COCCCNC(=O)c1ccc(Cn2c(SCc3cccc(C)c3)nc3cccnc32)cc1	i
O=C(Cn1ncc2c3ccccc3n(Cc3cccc(Cl)c3)c2c1=O)NCCCc1ccccc1	-6%
C=CCNC(=O)Cc1c2c(n(Cc3ccccc3F)c1C)CCCC2=O	-8%
Cc1ccc(S(=O)(=O)N2CCCC(Cn3c(C)nc4cccnc43)C2)cc1Cl (configuration not stated)	7.1µM*
CCn1cc(S(=O)(=O)NCC2Cn3cccc3C(=O)N2C)cn1 (configuration not stated)	-15%
CCOc1ccc(C(=O)Nc2ccc(-n3nncc3-c3ccc(OC)cc3)cc2)cc1	92%
Cc1nc(C)c(C(=O)N2CC(Oc3ccccc3-c3nc(C4CC4)no3)C2)s1	i
COc1ccc(CC(=O)N2CCC(c3n[nH]c(=O)n3Cc3ccc(F)cc3)CC2)cc1	i
CC1=C(C(=O)Nc2ccc(C)cc2C)C(c2cccs2)n2nc(SCc3cccc(C)c3)nc2N1 (configuration not stated)	-7%
CCN(CC)C(=O)N1C[C@H](NC(=O)c2cn(C)c(=O)[nH]c2=O)[C@@H](C2CC2)C1	-8%
COc1ccc(CNC(=O)c2ccc3c(c2)N(Cc2ccccc2F)C(=O)c2ccccc2S3(=O)=O)cc1	i
COc1ccc(-n2c(=O)c3c(n2Cc2ccccc2)CN(C(=O)c2ccnn2C)CC3)cc1	38%
CC(C)(Oc1nn(CCN2CCOCC2)c2ccccc12)C(=O)NCc1ccccc1	11µM*
Cc1ccc(NC(=O)NCC2CCOCC2)c(C)c1	14%
Cc1ccc(C(=O)N2CCC3(CC2)NC(=O)N(Cc2ccccc2)C3=O)cc1F	10%
SMILES	Pf Dd2 inh
O=C(CCc1ccnc(N2CCCC2)c1)N1CCN(c2cccc(Cl)c2)CC1	5µM*
O=C1NCCOCCCN(C(=O)C2CCCC2)[C@H]2CCCC[C@@H]12	-22%
CCOc1ccccc1NC(=O)C1=C(C)Nc2ncnn2C1c1cccs1 (configuration not stated)	1%
CC(=O)c1ccc(NC(=O)Cn2c(N3CCc4ccccc4C3)nc(C)cc2=O)cc1	-17%
CC(=O)Nc1ccc(CN2C(=O)OC3(CCN(Cc4ccccc4)CC3)C2(C)c2ccccc2)cc1 (configuration not stated)	-19%
O=C(Cn1cccc1-c1nc(-c2ccccc2)no1)NCCc1ccc(Cl)cc1	39%
CC1(CNc2ccccc2)COc2ccc(C(=O)NCCc3cnc[nH]3)cc2N1 (configuration not stated)	i
Cc1ccc2nc(-c3ccccc3O)c(Nc3ccccc3C)n2c1	1.4µM*
Cc1ccc(Nc2c(-c3ccccc3O)nc3cc(C)ccn23)cc1	5.6µM*
CN(Cc1ccnn1C)C1CCCc2ccccc21 (configuration not stated)	i
CCNC(=O)N(C1CC1)C1CCOC2(CCN(C(=O)Cc3cccc(C)c3)CC2)C1 (configuration not stated)	1%
CCOc1ccc(NC(=O)c2cnn3c2NC(c2cccc(OC)c2)=CC3c2ccccc2)cc1 (configuration not stated)	1.4µM*
CC1CCCCN1C(=O)c1ccc2c(c1)N(Cc1cccc(Cl)c1)C(=O)c1ccccc1S2=O (configuration not stated)	-12%
Cc1cc(NC(=O)CSc2nc3c([nH]c4ccccc43)c(=O)n2-c2ccccc2F)no1	10µM*
